Experimental data taken from paper PMC7862700, “An all-to-all approach to the identification of sequence-specific readers for epigenetic DNA modifications on cytosine”.

How the values were obtained:
Assay in all cases: DAPPL (digital affinity profiling via proximity ligation, sequencing); 10 mM Tris-HCl pH 7.5, 50 mM NaCl, 1 mM DTT, 4% glycerol, room temperature, 30 min; GST-TFs on glutathione beads, 16-mer random dsDNA library, 0.1% formaldehyde crosslink after washing; high values mean tight binding
Details in all cases: protein: recombinant; tags: N-terminal GST; dsDNA, one strand shown
[1] = molecular target: T1, FEV (Homo sapiens, UniProt Q99581 1-238)
T1 sequence: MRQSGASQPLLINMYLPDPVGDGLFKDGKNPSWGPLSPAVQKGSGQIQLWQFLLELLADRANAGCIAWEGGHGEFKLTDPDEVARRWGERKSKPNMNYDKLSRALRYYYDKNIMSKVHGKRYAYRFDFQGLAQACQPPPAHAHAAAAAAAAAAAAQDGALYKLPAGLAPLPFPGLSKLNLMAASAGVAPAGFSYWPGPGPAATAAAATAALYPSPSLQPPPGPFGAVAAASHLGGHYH
Procedure, shortened: (§1)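 A tag-only sample was pooled with DNA-barcoded human transcription factors that had been expressed in yeast as GST fusions and captured on glutathione beads. The pools were incubated for 30 min at room temperature with 200 nmole of a random double-stranded 16-mer DNA library in Tris/NaCl/DTT/glycerol buffer, then washed, crosslinked with 0.1% formaldehyde, proximity-ligated (BsaI/T4 ligase, 1 h, 37 °C), PCR-amplified and sequenced on an Illumina NextSeq500. Binding signal is each hexamer's read frequency for a factor divided by its frequency for the tag-only sample.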

[2] = molecular target: ETV5 (Homo sapiens, UniProt P41161 1-510)
Procedure, shortened: as §1

[3] = molecular target: T2, SPIC (Homo sapiens, UniProt Q8N5J4 1-248)
T2 sequence: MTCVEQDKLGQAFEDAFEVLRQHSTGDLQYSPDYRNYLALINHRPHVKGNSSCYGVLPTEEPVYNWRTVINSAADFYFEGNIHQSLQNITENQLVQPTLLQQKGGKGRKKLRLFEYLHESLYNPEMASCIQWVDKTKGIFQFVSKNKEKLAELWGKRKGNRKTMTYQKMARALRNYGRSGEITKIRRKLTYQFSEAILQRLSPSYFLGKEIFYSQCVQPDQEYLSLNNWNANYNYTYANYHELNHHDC
Procedure, shortened: as §1

[4] = molecular target: ELF4 (Homo sapiens, UniProt Q99607 1-663)
Procedure, shortened: as §1

[5] = molecular target: T3, ELK4 (Homo sapiens, UniProt P28324-2 1-405)
T3 sequence: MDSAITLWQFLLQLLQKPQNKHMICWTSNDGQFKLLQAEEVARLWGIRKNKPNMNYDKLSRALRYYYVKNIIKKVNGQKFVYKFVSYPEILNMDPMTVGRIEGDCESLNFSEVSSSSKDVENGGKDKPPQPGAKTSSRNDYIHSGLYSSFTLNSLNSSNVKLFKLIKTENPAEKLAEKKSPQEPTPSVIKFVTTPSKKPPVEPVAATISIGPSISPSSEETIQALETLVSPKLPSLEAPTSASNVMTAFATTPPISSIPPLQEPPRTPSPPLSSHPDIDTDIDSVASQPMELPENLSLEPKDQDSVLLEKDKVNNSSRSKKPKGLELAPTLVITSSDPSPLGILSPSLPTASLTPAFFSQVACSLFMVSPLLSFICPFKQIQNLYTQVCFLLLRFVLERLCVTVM
Procedure, shortened: as §1

[6] = molecular target: T4, ETV2 (Homo sapiens, UniProt O00321 1-342)
T4 sequence: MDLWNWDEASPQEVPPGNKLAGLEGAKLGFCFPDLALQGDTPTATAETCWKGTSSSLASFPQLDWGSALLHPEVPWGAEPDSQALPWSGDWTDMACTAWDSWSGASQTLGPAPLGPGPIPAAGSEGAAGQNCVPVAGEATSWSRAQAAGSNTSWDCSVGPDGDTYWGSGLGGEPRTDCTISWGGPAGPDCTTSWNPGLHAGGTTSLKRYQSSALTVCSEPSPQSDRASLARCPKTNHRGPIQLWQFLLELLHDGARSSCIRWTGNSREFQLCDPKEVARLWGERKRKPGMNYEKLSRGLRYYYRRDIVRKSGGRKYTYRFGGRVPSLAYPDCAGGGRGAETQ
Procedure, shortened: as §1

[7] = molecular target: T5, ELF3 (Homo sapiens, UniProt P78545 1-371)
T5 sequence: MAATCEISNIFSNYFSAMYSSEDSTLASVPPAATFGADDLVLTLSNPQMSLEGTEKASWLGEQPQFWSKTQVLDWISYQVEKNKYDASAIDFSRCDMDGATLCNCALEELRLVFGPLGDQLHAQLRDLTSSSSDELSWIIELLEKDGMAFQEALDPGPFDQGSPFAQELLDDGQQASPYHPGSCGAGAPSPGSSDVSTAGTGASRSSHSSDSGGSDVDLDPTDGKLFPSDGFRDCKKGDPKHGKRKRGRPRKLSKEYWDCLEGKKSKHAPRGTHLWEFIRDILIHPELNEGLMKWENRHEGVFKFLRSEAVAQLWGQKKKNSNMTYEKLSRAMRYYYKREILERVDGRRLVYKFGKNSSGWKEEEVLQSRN
Procedure, shortened: as §1

[8] = molecular target: ETV1 (Homo sapiens, UniProt P50549 1-477)
Procedure, shortened: as §1

[9] = molecular target: T6, ERF (Homo sapiens, UniProt P50548 1-548)
T6 sequence: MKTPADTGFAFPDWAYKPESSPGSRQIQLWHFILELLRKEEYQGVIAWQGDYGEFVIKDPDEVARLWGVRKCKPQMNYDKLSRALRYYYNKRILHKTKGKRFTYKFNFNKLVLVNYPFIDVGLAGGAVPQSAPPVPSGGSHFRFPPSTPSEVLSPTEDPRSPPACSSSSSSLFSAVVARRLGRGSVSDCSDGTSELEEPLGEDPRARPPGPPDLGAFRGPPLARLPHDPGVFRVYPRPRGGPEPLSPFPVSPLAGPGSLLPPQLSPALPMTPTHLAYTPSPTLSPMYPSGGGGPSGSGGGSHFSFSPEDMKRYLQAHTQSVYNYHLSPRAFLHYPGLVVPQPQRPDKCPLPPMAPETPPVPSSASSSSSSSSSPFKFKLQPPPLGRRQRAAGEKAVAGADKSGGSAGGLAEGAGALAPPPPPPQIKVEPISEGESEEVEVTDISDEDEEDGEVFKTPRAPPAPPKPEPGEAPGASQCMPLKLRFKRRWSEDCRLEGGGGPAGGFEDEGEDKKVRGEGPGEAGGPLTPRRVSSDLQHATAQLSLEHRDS
Procedure, shortened: as §1

[10] = molecular target: T7, ETV3L (Homo sapiens, UniProt Q6ZN32 1-361)
T7 sequence: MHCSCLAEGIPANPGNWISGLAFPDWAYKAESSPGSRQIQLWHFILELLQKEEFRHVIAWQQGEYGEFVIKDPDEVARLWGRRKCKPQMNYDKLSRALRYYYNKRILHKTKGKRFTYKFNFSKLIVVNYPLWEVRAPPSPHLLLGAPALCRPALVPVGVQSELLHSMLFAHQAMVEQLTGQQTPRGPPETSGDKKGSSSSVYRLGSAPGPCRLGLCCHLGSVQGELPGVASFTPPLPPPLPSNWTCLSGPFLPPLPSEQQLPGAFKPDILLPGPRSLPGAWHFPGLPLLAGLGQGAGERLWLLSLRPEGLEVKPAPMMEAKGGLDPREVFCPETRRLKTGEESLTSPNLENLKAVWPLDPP
Procedure, shortened: as §1

[11] = molecular target: T8, ETS2 (Homo sapiens, UniProt P15036 1-469)
T8 sequence: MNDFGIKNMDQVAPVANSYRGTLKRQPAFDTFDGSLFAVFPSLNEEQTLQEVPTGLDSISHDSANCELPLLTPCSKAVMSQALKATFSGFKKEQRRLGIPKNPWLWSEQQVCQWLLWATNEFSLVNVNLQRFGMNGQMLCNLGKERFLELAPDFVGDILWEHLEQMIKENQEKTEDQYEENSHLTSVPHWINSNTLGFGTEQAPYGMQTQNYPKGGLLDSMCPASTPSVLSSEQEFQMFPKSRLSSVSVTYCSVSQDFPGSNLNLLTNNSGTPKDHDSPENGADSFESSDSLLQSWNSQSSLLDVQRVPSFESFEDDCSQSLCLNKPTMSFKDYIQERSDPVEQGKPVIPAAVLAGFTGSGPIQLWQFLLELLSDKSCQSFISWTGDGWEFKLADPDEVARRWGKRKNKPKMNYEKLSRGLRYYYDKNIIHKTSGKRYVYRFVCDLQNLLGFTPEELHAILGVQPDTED
Procedure, shortened: as §1

[12] = molecular target: T9, SPDEF (Homo sapiens, UniProt O95238 1-335)
T9 sequence: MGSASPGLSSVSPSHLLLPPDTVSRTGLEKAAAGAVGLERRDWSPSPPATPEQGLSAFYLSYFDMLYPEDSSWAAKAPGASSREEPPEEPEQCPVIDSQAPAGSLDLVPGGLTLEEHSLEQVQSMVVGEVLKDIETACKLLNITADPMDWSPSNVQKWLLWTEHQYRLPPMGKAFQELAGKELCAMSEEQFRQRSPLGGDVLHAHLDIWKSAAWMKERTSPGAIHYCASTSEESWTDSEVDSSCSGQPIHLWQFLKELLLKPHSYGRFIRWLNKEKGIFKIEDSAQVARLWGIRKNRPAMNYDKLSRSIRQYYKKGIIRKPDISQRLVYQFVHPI
Procedure, shortened: as §1

[13] = molecular target: T10, ETV7 (Homo sapiens, UniProt Q9Y603 1-341)
T10 sequence: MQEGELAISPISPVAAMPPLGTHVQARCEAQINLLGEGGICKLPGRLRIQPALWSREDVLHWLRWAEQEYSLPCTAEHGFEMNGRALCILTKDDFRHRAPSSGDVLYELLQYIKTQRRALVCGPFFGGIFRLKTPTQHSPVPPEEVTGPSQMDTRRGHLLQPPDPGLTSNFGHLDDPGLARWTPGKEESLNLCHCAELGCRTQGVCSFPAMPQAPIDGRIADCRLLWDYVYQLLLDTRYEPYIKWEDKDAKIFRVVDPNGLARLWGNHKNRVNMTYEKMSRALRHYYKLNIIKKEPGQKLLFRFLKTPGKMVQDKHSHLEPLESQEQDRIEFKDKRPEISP
Procedure, shortened: as §1

[14] = molecular target: T11, ELF5 (Homo sapiens, UniProt Q9UKW6-2 1-255)
T11 sequence: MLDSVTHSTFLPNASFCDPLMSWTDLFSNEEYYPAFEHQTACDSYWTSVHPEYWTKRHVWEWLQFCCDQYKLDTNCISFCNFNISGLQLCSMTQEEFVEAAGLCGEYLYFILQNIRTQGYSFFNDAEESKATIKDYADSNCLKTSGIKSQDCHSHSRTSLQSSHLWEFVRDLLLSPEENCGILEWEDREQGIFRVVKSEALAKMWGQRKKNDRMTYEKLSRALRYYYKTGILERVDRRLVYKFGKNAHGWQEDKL
Procedure, shortened: as §1

[15] = molecular target: T12, ETV3 (Homo sapiens, UniProt P41162-2 1-143)
T12 sequence: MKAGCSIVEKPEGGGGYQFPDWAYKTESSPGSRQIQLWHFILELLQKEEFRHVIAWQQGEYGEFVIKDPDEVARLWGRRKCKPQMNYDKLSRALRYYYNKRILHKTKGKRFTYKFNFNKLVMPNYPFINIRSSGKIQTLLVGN
Procedure, shortened: as §1

[16] = molecular target: ETV6 (Homo sapiens, UniProt P41212 1-452)
Procedure, shortened: as §1

Chain of ETV1 (P50549 whole entry): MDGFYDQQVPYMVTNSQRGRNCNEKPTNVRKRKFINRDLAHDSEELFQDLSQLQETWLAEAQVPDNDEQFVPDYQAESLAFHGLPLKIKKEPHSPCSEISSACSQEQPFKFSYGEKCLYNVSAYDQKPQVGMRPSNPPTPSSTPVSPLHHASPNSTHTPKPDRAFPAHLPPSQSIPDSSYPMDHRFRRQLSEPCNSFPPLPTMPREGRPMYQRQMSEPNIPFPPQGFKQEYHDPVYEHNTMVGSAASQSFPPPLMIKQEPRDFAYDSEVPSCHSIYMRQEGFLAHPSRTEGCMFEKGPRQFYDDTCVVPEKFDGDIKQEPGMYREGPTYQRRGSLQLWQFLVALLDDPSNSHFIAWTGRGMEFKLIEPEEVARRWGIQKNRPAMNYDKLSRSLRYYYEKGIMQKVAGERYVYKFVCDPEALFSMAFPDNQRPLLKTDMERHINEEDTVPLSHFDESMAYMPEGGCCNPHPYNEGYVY
Chain of ETV6 (P41212 whole entry): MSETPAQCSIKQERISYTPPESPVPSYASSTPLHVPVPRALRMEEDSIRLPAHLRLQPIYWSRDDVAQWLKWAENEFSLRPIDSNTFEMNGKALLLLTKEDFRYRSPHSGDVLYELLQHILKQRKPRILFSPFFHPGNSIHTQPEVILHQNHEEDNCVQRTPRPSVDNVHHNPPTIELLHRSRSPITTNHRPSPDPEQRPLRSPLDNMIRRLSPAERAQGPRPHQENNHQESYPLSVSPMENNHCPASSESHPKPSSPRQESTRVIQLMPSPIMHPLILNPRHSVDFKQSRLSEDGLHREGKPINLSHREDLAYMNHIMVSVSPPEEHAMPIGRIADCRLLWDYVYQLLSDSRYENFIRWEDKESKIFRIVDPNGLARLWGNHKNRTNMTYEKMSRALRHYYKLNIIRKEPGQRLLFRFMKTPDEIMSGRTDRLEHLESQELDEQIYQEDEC
Chain of ETV5 (P41161 whole entry): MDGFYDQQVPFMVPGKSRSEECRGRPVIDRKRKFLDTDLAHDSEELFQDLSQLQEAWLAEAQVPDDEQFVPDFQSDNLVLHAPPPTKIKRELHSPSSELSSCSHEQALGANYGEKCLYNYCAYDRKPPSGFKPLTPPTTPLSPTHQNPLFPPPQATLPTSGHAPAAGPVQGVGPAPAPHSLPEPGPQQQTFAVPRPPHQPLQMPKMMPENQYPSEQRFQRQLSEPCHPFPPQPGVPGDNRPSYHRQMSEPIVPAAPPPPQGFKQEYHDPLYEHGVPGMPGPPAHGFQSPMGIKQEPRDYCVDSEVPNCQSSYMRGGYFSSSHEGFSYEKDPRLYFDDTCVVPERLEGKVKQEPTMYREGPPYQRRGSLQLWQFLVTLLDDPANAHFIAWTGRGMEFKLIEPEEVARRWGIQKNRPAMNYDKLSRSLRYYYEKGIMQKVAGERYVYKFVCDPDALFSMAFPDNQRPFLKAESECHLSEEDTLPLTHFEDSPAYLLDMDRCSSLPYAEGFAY
Chain of ELF4 (Q99607 whole entry): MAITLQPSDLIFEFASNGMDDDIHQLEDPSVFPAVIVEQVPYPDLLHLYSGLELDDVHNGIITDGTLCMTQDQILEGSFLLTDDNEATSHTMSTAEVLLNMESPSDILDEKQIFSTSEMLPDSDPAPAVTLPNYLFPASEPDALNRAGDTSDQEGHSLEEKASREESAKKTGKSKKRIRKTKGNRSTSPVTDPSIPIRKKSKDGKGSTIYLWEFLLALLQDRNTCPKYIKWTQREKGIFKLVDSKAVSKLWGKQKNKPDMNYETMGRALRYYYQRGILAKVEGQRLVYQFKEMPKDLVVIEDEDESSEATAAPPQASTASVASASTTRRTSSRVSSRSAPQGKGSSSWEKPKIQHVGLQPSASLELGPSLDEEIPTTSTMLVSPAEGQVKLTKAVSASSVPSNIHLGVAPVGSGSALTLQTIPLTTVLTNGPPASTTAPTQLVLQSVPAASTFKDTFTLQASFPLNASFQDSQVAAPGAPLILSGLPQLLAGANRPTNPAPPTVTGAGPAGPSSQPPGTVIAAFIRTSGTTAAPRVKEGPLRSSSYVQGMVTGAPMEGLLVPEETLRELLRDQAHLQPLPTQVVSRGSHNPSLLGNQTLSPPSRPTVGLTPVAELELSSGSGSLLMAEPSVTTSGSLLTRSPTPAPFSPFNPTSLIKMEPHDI

GCGTCC
binding signal [1]: 1.36 fold enrichment (6-mer frequency, TF over GST control) | binding signal [2]: 1.16 fold enrichment (6-mer frequency, TF over GST control) | binding signal [3]: 1.23 fold enrichment (6-mer frequency, TF over GST control) | binding signal [4]: 1.2 fold enrichment (6-mer frequency, TF over GST control) | binding signal [5]: 1.25 fold enrichment (6-mer frequency, TF over GST control) | binding signal [6]: 1.08 fold enrichment (6-mer frequency, TF over GST control) | binding signal [7]: 1.37 fold enrichment (6-mer frequency, TF over GST control) | binding signal [8]: 1.26 fold enrichment (6-mer frequency, TF over GST control) | binding signal [9]: 1.32 fold enrichment (6-mer frequency, TF over GST control) | binding signal [10]: 1.24 fold enrichment (6-mer frequency, TF over GST control) | binding signal [11]: 1.18 fold enrichment (6-mer frequency, TF over GST control) | binding signal [12]: 1.56 fold enrichment (6-mer frequency, TF over GST control) | binding signal [13]: 1.17 fold enrichment (6-mer frequency, TF over GST control) | binding signal [14]: 1.25 fold enrichment (6-mer frequency, TF over GST control) | binding signal [15]: 1.24 fold enrichment (6-mer frequency, TF over GST control) | binding signal [16]: 1.19 fold enrichment (6-mer frequency, TF over GST control)

CCGGGT
binding signal [1]: 1.02 fold enrichment (6-mer frequency, TF over GST control) | binding signal [2]: 1.26 fold enrichment (6-mer frequency, TF over GST control) | binding signal [3]: 1.19 fold enrichment (6-mer frequency, TF over GST control) | binding signal [4]: 1.15 fold enrichment (6-mer frequency, TF over GST control) | binding signal [5]: 1.09 fold enrichment (6-mer frequency, TF over GST control) | binding signal [6]: 1.15 fold enrichment (6-mer frequency, TF over GST control) | binding signal [7]: 1.12 fold enrichment (6-mer frequency, TF over GST control) | binding signal [8]: 1.17 fold enrichment (6-mer frequency, TF over GST control) | binding signal [9]: 1.1 fold enrichment (6-mer frequency, TF over GST control) | binding signal [10]: 1.04 fold enrichment (6-mer frequency, TF over GST control) | binding signal [11]: 1.24 fold enrichment (6-mer frequency, TF over GST control) | binding signal [12]: 1.79 fold enrichment (6-mer frequency, TF over GST control) | binding signal [13]: 1.13 fold enrichment (6-mer frequency, TF over GST control) | binding signal [14]: 1.55 fold enrichment (6-mer frequency, TF over GST control) | binding signal [15]: 1.21 fold enrichment (6-mer frequency, TF over GST control) | binding signal [16]: 1.21 fold enrichment (6-mer frequency, TF over GST control)
